In PubChem BioAssay (EPA / NIEHS):
Several values for one entry are separate records, joined by “and”; a condition that tells them apart may be missing. Equal entries are not always repeated. Inconclusive results are not listed. Activity calls are given as the source filed them. Rule for the calls, unless noted: active = hit-call score of the fitted dose curve at least 0.9, where 1 is the maximum; inactive = score below 0.9.

Columns and labels:
[1] = target: Nuclear respiratory factor 1 (Homo sapiens) (UniProt Q16656); assay: ATG_NRF1_CIS: Attagene CIS-FACTORIAL HepG2 Assay for human Nuclear Respiratory Factor 1 (NRF1) Orphan Gene (AID 2282987); conditions: HepG2 NRF1 cis-element reporter, Attagene multiplex; actives raise or lower the signal
Method in brief: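 Transcriptional reporter readout, one component of a 52-endpoint multiplexed HepG2 panel. Exposure 24 h; mRNA detected via RT-PCR and fluorescent capillary electrophoresis; fitting in both directions against DMSO.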

[2] = ATG_NFI_CIS: Attagene CIS-FACTORIAL HepG2 Assay for human Nuclear Factor I (NFI) (AID 2282989); conditions: HepG2 cis-regulatory reporter, NFI response element transcription; actives raise or lower the signal
Method in brief: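 Endogenous TF activity in HepG2 cells transiently transfected with cis-element-driven multiplexed reporter units, read 24 h after dosing. Reporter mRNA quantified by RT-PCR, 6-FAM labelling, HpaI digestion and capillary electrophoresis; bidirectional fit versus DMSO.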

[3] = target: Myc proto-oncogene protein (Homo sapiens) (UniProt P01106); assay: ATG_Myc_CIS: Attagene CIS-FACTORIAL HepG2 Assay for human Myelocytomatosis (Myc) Proto-Oncogene Transcription Factor (AID 2282990); conditions: HepG2, Attagene cis-reporter transcription factor activity; actives raise or lower the signal
Method in brief: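 Cells of the HepG2 human liver line bear multiple cis-driven reporter transcription units. Reporter mRNA after 24 h exposure is reverse-transcribed, amplified, labelled and resolved by capillary electrophoresis, with gain- or loss-of-signal fitting relative to DMSO.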

[4] = ATG_NF_kB_CIS: Attagene CIS-FACTORIAL HepG2 Assay for human Nuclear Factor Kappa B (NF-kB) (AID 2282991); conditions: HepG2 Attagene cis-factorial NF-kB reporter mRNA; actives raise or lower the signal
Method in brief: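 HepG2, transient multi-reporter transfection, cis promoter elements (endogenous TFs). 24 h exposure. Total RNA → RT → PCR → 6-FAM label → HpaI → CE. Gain/loss vs DMSO.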

[5] = ATG_NRF2_ARE_CIS: Attagene CIS-FACTORIAL HepG2 Assay for human Nuclear Factor Erythroid 2 Related Factor 2 (NFR2) response to Antioxidant Response Elements (ARE) (AID 2282992); conditions: HepG2 Attagene ARE/NRF2 reporter, transcription factor activity; actives raise or lower the signal
Method in brief: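 Endogenous transcription factor activity read out as reporter transcript levels (RT-PCR plus capillary electrophoresis, fluorescence) in transiently transfected HepG2 cells. Measured at 24 h after dosing; gain or loss of signal fitted versus DMSO.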

[6] = ATG_Oct_MLP_CIS: Attagene CIS-FACTORIAL HepG2 Assay for human Octamer-Binding Transcription Factor (Oct) (AID 2282993); conditions: HepG2 Attagene cis-factorial Oct reporter, mRNA; actives raise or lower the signal
Method in brief: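 HepG2 cells transiently transfected with cis-element-driven reporter transcription units (endogenous TF activity); 24 h compound exposure. Reporter mRNA quantified by RT-PCR, 6-FAM labelling, HpaI digestion and capillary electrophoresis; bidirectional fit versus DMSO baseline.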

[7] = target: Cellular tumor antigen p53 (Homo sapiens) (UniProt P04637); assay: ATG_p53_CIS: Attagene CIS-FACTORIAL HepG2 Assay for human p53 Transcription Factor (AID 2282994); conditions: HepG2 p53 cis-element reporter, Attagene mRNA; actives raise or lower the signal
Method in brief: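 Endogenous p53 activity read in transiently transfected HepG2 from a cis-element-driven reporter transcript after 24 h exposure. RNA reverse-transcribed, PCR-amplified, fluorescently labelled and sized by capillary electrophoresis; gain or loss fitted against DMSO baseline.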

[8] = BSK_3C_TissueFactor: BioMAP Diversity Plus: 3C Assay for Tissue Factor Biomarker Activity (AID 2282997); conditions: BioMAP 3C HUVEC, tissue factor biomarker readout; actives raise or lower the signal
Method in brief: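 In this endothelial system, HUVEC are treated for 24 h and Tissue Factor is assessed by ELISA, normalised to DMSO.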

[9] = BSK_3C_uPAR: BioMAP Diversity Plus: 3C Assay for Urokinase-type plasminogen activator receptor (uPAR) Biomarker Activity (AID 2282998); conditions: BioMAP 3C HUVEC, uPAR biomarker ELISA; actives raise or lower the signal
Method in brief: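 Primary human umbilical vein endothelial cells, 3C system; surface uPAR measured by ELISA 24 h after dosing. Cytotoxicity via SRB total protein in parallel cultures; bidirectional fit against DMSO.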

[10] = BSK_3C_VCAM1: BioMAP Diversity Plus: 3C Assay for Vascular cell adhesion molecule 1 (VCAM1) Biomarker Activity (AID 2282999); conditions: BioMAP 3C HUVEC, VCAM1 ELISA, cytokine-stimulated; actives raise or lower the signal
Method in brief: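 Activity fitted in both directions relative to DMSO, with ELISA measurement of the surface marker on primary HUVEC (3C) at 24 h post-treatment; parallel SRB staining (0.1% SRB, TCA-fixed, 560 nm) flagged overt cytotoxicity.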

[11] = BSK_4H_Eotaxin3: BioMAP Diversity Plus: 4H Assay for Eotaxin 3 Biomarker Activity (AID 2283000); conditions: primary human endothelial cells (HUVEC); actives raise or lower the signal;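 note: CCL26 protein level quantified by ELISA in parallel with SRB cytotoxicity check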
Method in brief: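 ELISA quantitation of CCL26 (Eotaxin-3) protein from chemically dosed human vascular endothelial cells at 24 h; increases and decreases both scored relative to DMSO-treated baseline.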

[12] = target: human Peroxisome Proliferator-activated Receptor alpha (PPARa), PPARA (gene 5465) (UniProt Q07869); assay: ATG_PPARa_TRANS: Attagene TRANS-FACTORIAL HepG2 Assay for human Peroxisome Proliferator-activated Receptor alpha (PPARa) (AID 2283001; active = hit-call score of the fitted dose curve at least 0.9, where 1 is the maximum;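 for AC50: potency for gain of reporter signal over DMSO so agonist or activator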)
Method in brief: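 Transfected HepG2 cells treated with test chemical for 24 h. RNA isolated, reverse-transcribed with oligo(dT), PCR-amplified, FAM-labelled and HpaI-digested. Fragments sized by capillary electrophoresis; gain-of-signal fit relative to DMSO.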

[13] = target: human Peroxisome Proliferator-activated Receptor delta (PPARd), PPARD (gene 5467) (UniProt Q03181); assay: ATG_PPARd_TRANS: Attagene TRANS-FACTORIAL HepG2 Assay for human Peroxisome Proliferator-activated Receptor delta (PPARd) (AID 2283002; active = hit-call score of the fitted dose curve at least 0.9, where 1 is the maximum)
Method in brief: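 Cell-based TRANS reporter: HepG2, transient MRTU transfection, 24 h exposure. Readout = reporter mRNA (RT-PCR/CE, 6-FAM). Gain-of-signal fit vs DMSO control.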

[14] = read-out: Intercellular Adhesion Molecule 1 (ICAM1), ICAM1 (gene 3383); assay: BSK_3C_ICAM1: BioMAP Diversity Plus: 3C Assay for Intercellular Adhesion Molecule 1 (ICAM1) Biomarker Activity (AID 2283003); conditions: primary human endothelial cells (HUVEC); actives raise or lower the signal
Method in brief: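 Using DMSO as baseline, bidirectional curve fitting was applied to ICAM-1 ELISA signals from HUVEC in the 3C system, measured 24 h after compound addition.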

[15] = target: human Retinoic Acid Receptor beta (RARb), RARB (gene 5915) (UniProt P10826); assay: ATG_RARb_TRANS: Attagene TRANS-FACTORIAL HepG2 Assay for human Retinoic Acid Receptor beta (AID 2283004; active = hit-call score of the fitted dose curve at least 0.9, where 1 is the maximum)
Method in brief: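 Fluorescent capillary-electrophoresis detection of GAL4-UAS reporter mRNA defines the endpoint, with induction over DMSO-treated wells scored as activity. Transiently transfected human hepatoma HepG2 cells expressing exogenous NR–Gal4 proteins are exposed to test chemicals for 24 h.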

[16] = target: Retinoic acid receptor alpha (Homo sapiens) (UniProt P10276); assay: ATG_RARa_TRANS: Attagene TRANS-FACTORIAL HepG2 Assay for human Retinoic Acid Receptor alpha (RARa) (AID 2283005; active = hit-call score of the fitted dose curve at least 0.9, where 1 is the maximum)
Method in brief: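 Reporter transcripts, measured by RT-PCR with fluorescent labeling and capillary electrophoresis after 24 h dosing, reflect activity of an exogenous human RARa–GAL4 fusion in transiently transfected HepG2. Fitted for increase relative to DMSO.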

[17] = BSK_3C_Proliferation: Cell Proliferation Assessment in the BioMAP Diversity Plus: 3C Assay (AID 2283006); conditions: primary human endothelial cells (HUVEC);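 for AC50: potency may reflect either rise or fall in cell number versus DMSO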
Method in brief: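 Measured here: sulforhodamine B (0.1%) staining of TCA-fixed sub-confluent umbilical vein endothelial cultures 48 h post-dosing, absorbance 560 nm. DMSO served as negative control and baseline; both signal gain and loss were modelled.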

[18] = target: Peroxisome proliferator-activated receptor gamma (Homo sapiens) (UniProt P37231); assay: ATG_PPARg_TRANS: Attagene TRANS-FACTORIAL HepG2 Assay for human Peroxisome Proliferator-activated Receptor-gamma (PPARg) (AID 2283007; active = hit-call score of the fitted dose curve at least 0.9, where 1 is the maximum)
Method in brief: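 Multiplexed reporter transcription units in HepG2, 24 h dosing, reporter transcripts quantified by fluorescent RT-PCR and capillary electrophoresis. Increase over DMSO scored.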

[19] = target: Nuclear receptor subfamily 1 group I member 2 (Homo sapiens) (UniProt O75469); assay: ATG_PXR_TRANS: Attagene TRANS-FACTORIAL HepG2 Assay for human Pregnane X Receptor (PXR) (AID 2283008; active = hit-call score of the fitted dose curve at least 0.9, where 1 is the maximum)
Method in brief: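 Transactivation by exogenous PXR–GAL4 fusion measured as reporter transcript induction after 24 h compound treatment of transfected human HepG2 cells. Read-out via RT-PCR and capillary electrophoresis of labelled fragments, fitted upward relative to DMSO.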

[20] = target: human Retinoic Acid Receptor gamma (RARg), RARG (gene 5916) (UniProt P13631); assay: ATG_RARg_TRANS: Attagene TRANS-FACTORIAL HepG2 Assay for human Retinoic Acid Receptor gamma (RARg) (AID 2283009; active = hit-call score of the fitted dose curve at least 0.9, where 1 is the maximum)
Method in brief: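 Gain-of-signal relative to DMSO is reported from fluorescent capillary electrophoresis of RT-PCR reporter products. These came from HepG2 cells expressing transfected RARg-GAL4 chimeras with UAS reporters, harvested 24 h after dosing.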

Measured: AC50

Peroxisome proliferator-activated receptor gamma (Homo sapiens), sequence (P37231 whole entry, looked up): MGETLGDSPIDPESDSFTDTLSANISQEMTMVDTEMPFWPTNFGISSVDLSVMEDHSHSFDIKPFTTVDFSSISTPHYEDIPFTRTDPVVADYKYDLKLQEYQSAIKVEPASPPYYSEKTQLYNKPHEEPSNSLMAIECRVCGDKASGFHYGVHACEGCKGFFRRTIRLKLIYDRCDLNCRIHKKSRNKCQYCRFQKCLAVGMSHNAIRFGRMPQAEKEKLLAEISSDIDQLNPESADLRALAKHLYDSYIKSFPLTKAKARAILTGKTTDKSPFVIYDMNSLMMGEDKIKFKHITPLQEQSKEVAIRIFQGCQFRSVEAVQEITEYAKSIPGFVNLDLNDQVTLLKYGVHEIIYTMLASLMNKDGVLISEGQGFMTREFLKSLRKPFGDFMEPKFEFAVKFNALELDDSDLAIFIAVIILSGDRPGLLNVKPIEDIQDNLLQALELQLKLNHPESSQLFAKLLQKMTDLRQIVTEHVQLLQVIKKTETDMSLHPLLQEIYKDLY
Nuclear respiratory factor 1 (Homo sapiens), sequence (Q16656 whole entry, looked up): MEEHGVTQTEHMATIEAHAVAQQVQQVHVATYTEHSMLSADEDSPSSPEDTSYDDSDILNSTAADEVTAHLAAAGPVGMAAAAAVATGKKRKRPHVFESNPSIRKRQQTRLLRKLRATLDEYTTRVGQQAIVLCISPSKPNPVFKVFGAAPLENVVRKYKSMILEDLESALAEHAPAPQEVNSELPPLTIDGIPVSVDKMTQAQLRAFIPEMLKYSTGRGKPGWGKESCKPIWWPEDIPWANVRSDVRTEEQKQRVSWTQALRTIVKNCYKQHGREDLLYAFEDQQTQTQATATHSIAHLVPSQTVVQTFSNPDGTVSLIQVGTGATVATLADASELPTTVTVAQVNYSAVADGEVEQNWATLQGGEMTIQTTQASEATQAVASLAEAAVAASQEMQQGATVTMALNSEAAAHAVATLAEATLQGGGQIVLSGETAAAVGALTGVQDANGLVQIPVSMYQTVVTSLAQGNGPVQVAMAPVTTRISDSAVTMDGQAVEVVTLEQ
Retinoic acid receptor alpha (Homo sapiens), sequence (P10276 whole entry, looked up, the tested form may be a part): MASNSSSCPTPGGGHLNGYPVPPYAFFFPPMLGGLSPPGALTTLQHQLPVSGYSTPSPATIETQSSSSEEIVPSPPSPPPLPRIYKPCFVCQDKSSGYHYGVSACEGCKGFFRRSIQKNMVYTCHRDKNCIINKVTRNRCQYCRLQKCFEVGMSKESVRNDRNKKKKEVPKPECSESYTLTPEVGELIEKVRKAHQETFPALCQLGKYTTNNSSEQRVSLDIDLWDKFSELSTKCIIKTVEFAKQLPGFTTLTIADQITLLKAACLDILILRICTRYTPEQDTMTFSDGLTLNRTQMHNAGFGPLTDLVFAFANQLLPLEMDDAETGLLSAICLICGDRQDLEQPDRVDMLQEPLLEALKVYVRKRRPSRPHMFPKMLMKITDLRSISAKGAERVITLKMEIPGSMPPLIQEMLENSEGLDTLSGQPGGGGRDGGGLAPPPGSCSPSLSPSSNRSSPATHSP
human Retinoic Acid Receptor gamma (RARg), RARG (gene 5916), sequence (P13631 whole entry, looked up, the tested form may be a part): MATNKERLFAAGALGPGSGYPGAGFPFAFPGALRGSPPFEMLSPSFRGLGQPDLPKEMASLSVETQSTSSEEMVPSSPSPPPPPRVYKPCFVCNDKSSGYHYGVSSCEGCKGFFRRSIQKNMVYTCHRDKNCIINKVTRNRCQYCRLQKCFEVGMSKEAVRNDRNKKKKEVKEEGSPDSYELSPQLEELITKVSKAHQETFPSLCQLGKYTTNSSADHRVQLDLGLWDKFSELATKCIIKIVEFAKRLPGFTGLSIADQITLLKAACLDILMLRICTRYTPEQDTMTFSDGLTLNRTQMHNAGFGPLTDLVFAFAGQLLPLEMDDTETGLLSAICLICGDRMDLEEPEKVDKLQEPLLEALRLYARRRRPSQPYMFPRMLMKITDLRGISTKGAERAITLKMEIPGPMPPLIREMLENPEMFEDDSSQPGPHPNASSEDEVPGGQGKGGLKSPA
Nuclear receptor subfamily 1 group I member 2 (Homo sapiens), sequence (O75469 whole entry, looked up, the tested form may be a part): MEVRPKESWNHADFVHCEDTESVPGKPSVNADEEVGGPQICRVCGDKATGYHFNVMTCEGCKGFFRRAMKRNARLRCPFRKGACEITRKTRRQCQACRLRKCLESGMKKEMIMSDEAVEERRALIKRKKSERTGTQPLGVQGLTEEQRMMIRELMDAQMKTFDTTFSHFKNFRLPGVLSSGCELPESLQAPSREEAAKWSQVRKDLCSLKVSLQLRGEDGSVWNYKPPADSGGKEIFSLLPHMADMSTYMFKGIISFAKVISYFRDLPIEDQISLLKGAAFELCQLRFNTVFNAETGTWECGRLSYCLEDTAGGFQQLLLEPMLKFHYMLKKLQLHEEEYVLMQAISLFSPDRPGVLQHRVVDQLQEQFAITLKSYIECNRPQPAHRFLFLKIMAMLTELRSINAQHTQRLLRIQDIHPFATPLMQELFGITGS
human Peroxisome Proliferator-activated Receptor alpha (PPARa), PPARA (gene 5465), sequence (Q07869 whole entry, looked up, the tested form may be a part): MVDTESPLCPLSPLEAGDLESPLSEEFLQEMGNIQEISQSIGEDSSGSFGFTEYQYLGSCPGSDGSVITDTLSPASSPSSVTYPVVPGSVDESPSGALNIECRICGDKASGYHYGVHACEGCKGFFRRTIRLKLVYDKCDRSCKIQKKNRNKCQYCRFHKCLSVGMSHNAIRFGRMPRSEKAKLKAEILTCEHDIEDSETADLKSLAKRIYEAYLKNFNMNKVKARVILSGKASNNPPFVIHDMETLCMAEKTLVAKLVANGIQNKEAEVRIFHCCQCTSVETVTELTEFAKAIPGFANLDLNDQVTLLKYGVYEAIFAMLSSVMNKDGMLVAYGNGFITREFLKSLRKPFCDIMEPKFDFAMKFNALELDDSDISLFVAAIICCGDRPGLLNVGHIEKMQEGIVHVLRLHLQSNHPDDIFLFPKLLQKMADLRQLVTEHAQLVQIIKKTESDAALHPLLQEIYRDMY
human Retinoic Acid Receptor beta (RARb), RARB (gene 5915), sequence (P10826 whole entry, looked up, the tested form may be a part): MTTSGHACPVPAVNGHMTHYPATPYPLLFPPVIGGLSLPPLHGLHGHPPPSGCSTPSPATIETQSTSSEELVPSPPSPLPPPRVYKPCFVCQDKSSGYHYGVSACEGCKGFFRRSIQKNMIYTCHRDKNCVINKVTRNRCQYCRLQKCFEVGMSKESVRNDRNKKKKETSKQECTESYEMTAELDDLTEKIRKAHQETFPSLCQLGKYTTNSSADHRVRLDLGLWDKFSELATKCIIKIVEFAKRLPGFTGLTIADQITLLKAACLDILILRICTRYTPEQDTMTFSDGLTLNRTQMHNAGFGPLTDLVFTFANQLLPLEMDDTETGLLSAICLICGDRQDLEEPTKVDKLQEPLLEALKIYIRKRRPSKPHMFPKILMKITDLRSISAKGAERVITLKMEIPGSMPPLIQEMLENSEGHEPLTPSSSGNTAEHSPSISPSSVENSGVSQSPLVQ
Cellular tumor antigen p53 (Homo sapiens), sequence (P04637 whole entry, looked up): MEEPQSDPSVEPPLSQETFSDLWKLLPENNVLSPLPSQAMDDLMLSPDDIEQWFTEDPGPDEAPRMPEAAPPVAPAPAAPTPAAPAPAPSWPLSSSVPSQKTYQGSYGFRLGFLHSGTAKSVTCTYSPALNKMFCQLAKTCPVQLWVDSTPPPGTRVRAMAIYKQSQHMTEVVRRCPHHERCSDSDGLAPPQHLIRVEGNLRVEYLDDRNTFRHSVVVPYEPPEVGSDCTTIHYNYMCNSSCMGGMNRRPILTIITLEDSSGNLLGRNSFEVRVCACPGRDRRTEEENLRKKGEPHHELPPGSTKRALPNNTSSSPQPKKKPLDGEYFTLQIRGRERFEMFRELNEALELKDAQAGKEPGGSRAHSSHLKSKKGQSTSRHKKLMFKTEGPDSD
Myc proto-oncogene protein (Homo sapiens), sequence (P01106 whole entry, looked up): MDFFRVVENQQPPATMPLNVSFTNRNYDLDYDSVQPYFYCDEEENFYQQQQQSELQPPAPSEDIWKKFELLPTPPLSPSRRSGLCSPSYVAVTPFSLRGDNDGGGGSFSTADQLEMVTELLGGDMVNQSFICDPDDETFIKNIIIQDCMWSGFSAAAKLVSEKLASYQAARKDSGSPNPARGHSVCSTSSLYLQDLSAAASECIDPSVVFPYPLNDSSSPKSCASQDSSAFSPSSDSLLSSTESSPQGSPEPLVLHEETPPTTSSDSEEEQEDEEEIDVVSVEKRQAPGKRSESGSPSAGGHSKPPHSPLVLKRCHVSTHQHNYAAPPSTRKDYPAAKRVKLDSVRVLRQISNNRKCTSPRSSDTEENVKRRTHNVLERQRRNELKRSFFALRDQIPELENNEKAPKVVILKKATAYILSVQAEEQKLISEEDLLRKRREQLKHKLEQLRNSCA
human Peroxisome Proliferator-activated Receptor delta (PPARd), PPARD (gene 5467), sequence (Q03181 whole entry, looked up): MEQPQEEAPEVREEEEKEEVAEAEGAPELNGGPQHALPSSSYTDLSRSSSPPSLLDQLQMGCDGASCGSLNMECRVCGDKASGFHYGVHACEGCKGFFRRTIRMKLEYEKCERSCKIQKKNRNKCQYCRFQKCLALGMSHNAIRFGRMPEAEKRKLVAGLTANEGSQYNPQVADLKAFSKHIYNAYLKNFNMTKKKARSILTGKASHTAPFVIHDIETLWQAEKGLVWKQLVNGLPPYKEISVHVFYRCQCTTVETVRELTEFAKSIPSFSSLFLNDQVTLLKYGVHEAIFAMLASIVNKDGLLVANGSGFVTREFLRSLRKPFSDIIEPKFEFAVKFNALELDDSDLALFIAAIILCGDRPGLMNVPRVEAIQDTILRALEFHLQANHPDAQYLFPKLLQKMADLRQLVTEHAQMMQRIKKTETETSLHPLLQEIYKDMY

CNS(=O)(=O)C(F)(F)C(F)(F)C(F)(F)C(F)(F)C(F)(F)C(F)(F)C(F)(F)C(F)(F)F
active: [17] 30 µM and 23.8 µM
inactive: all other assays above

O=C(Cl)C(F)(F)C(F)(F)C(F)(F)C(F)(F)C(F)(F)C(F)(F)F
active: [5] 154 µM | [12] 10.9 µM | [18] 71.1 µM
not listed: [13]
inactive: all other assays above

OCC(O)CC(F)(F)C(F)(F)C(F)(F)C(F)(F)C(F)(F)C(F)(F)C(F)(F)C(F)(F)F (centres undefined)
inactive: all assays above
